Data taken from PubChem BioAssay.
Potency and affinity values are given separately. Activity calls are given as the source filed them. Unless noted, no cut-off is given here; in the data, nearly all actives have IC50 up to about 0.98 µM.

These molecules were tested against Calcium-dependent protein kinase 1 (Plasmodium falciparum (isolate 3D7)) (UniProt P62344) (assay: PfCDPK1 kinase inhibitors, biochemical, TCAMS library (AID 1159585;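 note: inhibitors leave more ATP so luminescence rises with inhibition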)). Details: recombinant PfCDPK1, Kinase-Glo ATP depletion luminescence.
Chain of Calcium-dependent protein kinase 1 (Plasmodium falciparum (isolate 3D7)) (P62344 whole entry, looked up): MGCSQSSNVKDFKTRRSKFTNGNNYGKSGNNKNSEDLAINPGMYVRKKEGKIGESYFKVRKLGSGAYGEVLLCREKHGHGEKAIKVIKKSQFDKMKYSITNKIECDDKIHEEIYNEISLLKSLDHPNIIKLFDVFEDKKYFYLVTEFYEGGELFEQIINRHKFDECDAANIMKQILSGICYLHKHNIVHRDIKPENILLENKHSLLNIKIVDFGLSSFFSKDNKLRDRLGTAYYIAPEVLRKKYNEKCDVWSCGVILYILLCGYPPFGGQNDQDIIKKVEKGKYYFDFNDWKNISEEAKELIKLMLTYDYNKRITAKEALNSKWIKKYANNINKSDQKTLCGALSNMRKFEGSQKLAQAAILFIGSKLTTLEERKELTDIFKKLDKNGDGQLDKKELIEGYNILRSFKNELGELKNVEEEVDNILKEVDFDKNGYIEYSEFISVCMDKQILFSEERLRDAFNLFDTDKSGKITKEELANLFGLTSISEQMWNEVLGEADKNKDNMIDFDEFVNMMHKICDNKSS

outcome, inactive:
CCC(C(=O)Nc1cc(=O)[nH]c2nc(-c3ccco3)nn12)c1ccccc1 (stereo not given)
O=C(Nc1ccc(-c2csc(-c3nc4ccccc4[nH]3)c2)cc1)Nc1ccc(Cl)c(Cl)c1
O=C(Nc1ccc(C(=O)N2CCN(CCN3CCN(c4cccc(C(F)(F)F)c4)CC3)CC2)cc1)c1ccc(C(F)(F)F)cc1
COc1ccc(CNC2CCN(C)CC2)cc1-c1ccc(S(=O)(=O)NCc2ccccc2)c(F)c1
CCCCN(Cc1cc(Cl)c(OCC)c(OC)c1)c1ccc(C(O)(C(F)(F)F)C(F)(F)F)cc1
O=C(NCCCCN1CCN(c2cccc3ccccc23)CC1)c1ccc(NC(=O)c2ccc(Cl)cc2)cc1
CCOc1ccccc1[C@H]1[C@H](C(=O)C(C)(C)C)N2c3ccc(Br)cc3C=CC2C12C(=O)c1ccccc1C2=O (stereo not given in full)
Cc1nnsc1C(=O)Nc1cccc(-c2ccc(-c3nc4ccc(F)cc4[nH]3)s2)c1
O=C1C2=C(Nc3ccccc3SC2c2cccs2)c2ccccc21 (stereo not given)
COc1ccc(CCNCCCCCCNCCc2ccc(Cl)cc2)c(Cl)c1OC
C=CCc1cccc(C)c1OCCCON1C(N)=NC(N)=NC1(C)C
COc1ccccc1N(C)CCNc1cc(C)nc(Nc2ccccc2)n1
CN1CCN(C(C(=O)NCc2cc(Cl)cc(Cl)c2)c2ccccc2-c2ccsc2)CC1 (stereo not given)
CNCCNCc1cccc(-c2ccc(-c3nc4c(C)cccc4[nH]3)s2)c1
Cc1ccc(C(C#N)c2ccc3c(C(F)(F)F)cc(C(F)(F)F)nc3n2)cc1 (stereo not given)
O=C(/C=C/c1ccc(Cl)c(Cl)c1)N1CCN(C(=O)Nc2ccc(C(F)(F)F)cc2)CC1
CC(Cl)=CCc1c(C)[nH]c2c(ccc3ccccc32)c1=O
O=C(Nc1cccc(CN2CCCN(Cc3ncc[nH]3)CC2)c1)c1cc2ccccc2s1
CC(C)c1ccc2c(c1)c(SC(C)(C)C)c(CC(C)(C)C#N)n2Cc1ccc(Cl)cc1
COc1cc2nc(N3CCN(c4nc(N)c5cc(OC)c(OC)cc5n4)CC3)nc(N)c2cc1OC
COc1cc(NC(=O)c2cccs2)c(OC)cc1NC(=O)Nc1cccc(Cl)c1
COc1ccc2nccc([C@@H](O)CN3CCC(NC(=O)C(c4cc5ccccc5o4)N4CCN(c5ccccc5)CC4)CC3)c2c1 (stereo not given in full)
CCN(CC)CCN(Cc1ccc(-c2ccc(Cl)cc2)cc1)C(=O)Cn1cc(CN(C)C)c(=O)nc1SCc1ccc(F)cc1
Cc1[nH]c(C)c(-c2ccc(OCc3ccccc3)cc2)c(=O)c1Br
CSc1sc(NC(=O)Nc2cccc(C(F)(F)F)c2)cc1C#N
Cc1ccc(S(=O)(=O)NC2CCN(c3ccnc4cc(Cl)ccc34)C2)cc1 (stereo not given)
COc1ccc2nccc([C@@H](O)CN3CC[C@H](NCc4ccc5c(n4)NC(=O)CS5)[C@H](F)C3)c2c1
COC(=O)c1ccc(OCC(O)CO)cc1O (stereo not given)
COC(=O)c1cc(/C(C)=N/Nc2nc3ccccc3[nH]2)ccc1O
Cc1[nH]c(C)c(-c2ccc(OCCCc3ccccn3)cc2)c(=O)c1Br
Cc1ccc(NC(=O)c2ccc3ncccc3c2)cc1OC1CCN(C(C)C)C1 (stereo not given)
CCN(CC1CCN(CC2(O)CCOCC2)CC1)c1cc(C)nc(Nc2ccc(Cl)cc2)n1
CC(C)c1ccc(NC(=S)NN=Cc2ccccn2)cc1
Fc1ccccc1CNc1ncc(-c2ccsc2)c(-c2nccs2)n1
Cc1nc(N)nc(N)c1Oc1cccc(Cl)c1
Cc1cnc(-c2cccc(C(=O)NC3CCC(CCN4CCc5ccc(C#N)cc5CC4)CC3)c2)[nH]1 (stereo not given)
CC1(C)CCNc2cc(NC(=O)c3ccc(-c4ncccc4C(F)(F)F)cc3)ccc21
COc1ccc(NC(=O)[C@H](Cc2ccccc2)Nc2cc(C)nc(NCCc3cccnc3)n2)cc1
O=C1SC(=Cc2ccc(O)c(O)c2)C(=O)N1c1ccccc1
O=C(CCCCCNC(=O)c1ccc(O)c(-c2ccc(Cl)c(Cl)c2)c1)NC1CCCCCC1

Each molecule was assayed against Plasmodium falciparum protein kinase 6 (PK6, PF3D7_1337100) (UniProt Q8IDW1) (assay: PfPK6 kinase inhibitors, biochemical, TCAMS library (AID 1159586; call rule not given here)). Details: recombinant PfPK6, Kinase-Glo ATP depletion luminescence.
Chain of Plasmodium falciparum protein kinase 6 (PK6, PF3D7_1337100) (Q8IDW1 1-305): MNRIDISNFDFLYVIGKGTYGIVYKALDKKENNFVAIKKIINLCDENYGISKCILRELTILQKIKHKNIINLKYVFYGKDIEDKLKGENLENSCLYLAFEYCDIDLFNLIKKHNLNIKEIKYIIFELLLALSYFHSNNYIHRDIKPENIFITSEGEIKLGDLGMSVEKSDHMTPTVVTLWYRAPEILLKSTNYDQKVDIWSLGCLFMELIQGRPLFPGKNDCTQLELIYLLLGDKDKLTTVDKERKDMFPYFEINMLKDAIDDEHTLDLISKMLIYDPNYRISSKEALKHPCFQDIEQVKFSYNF

outcome, inactive:
CCC(C(=O)Nc1cc(=O)[nH]c2nc(-c3ccco3)nn12)c1ccccc1 (stereo not given)
O=C(Nc1ccc(-c2csc(-c3nc4ccccc4[nH]3)c2)cc1)Nc1ccc(Cl)c(Cl)c1
O=C(Nc1ccc(C(=O)N2CCN(CCN3CCN(c4cccc(C(F)(F)F)c4)CC3)CC2)cc1)c1ccc(C(F)(F)F)cc1
COc1ccc(CNC2CCN(C)CC2)cc1-c1ccc(S(=O)(=O)NCc2ccccc2)c(F)c1
CCCCN(Cc1cc(Cl)c(OCC)c(OC)c1)c1ccc(C(O)(C(F)(F)F)C(F)(F)F)cc1
O=C(NCCCCN1CCN(c2cccc3ccccc23)CC1)c1ccc(NC(=O)c2ccc(Cl)cc2)cc1
CCOc1ccccc1[C@H]1[C@H](C(=O)C(C)(C)C)N2c3ccc(Br)cc3C=CC2C12C(=O)c1ccccc1C2=O (stereo not given in full)
Cc1nnsc1C(=O)Nc1cccc(-c2ccc(-c3nc4ccc(F)cc4[nH]3)s2)c1
O=C1C2=C(Nc3ccccc3SC2c2cccs2)c2ccccc21 (stereo not given)
COc1ccc(CCNCCCCCCNCCc2ccc(Cl)cc2)c(Cl)c1OC
C=CCc1cccc(C)c1OCCCON1C(N)=NC(N)=NC1(C)C
COc1ccccc1N(C)CCNc1cc(C)nc(Nc2ccccc2)n1
CN1CCN(C(C(=O)NCc2cc(Cl)cc(Cl)c2)c2ccccc2-c2ccsc2)CC1 (stereo not given)
CNCCNCc1cccc(-c2ccc(-c3nc4c(C)cccc4[nH]3)s2)c1
Cc1ccc(C(C#N)c2ccc3c(C(F)(F)F)cc(C(F)(F)F)nc3n2)cc1 (stereo not given)
O=C(/C=C/c1ccc(Cl)c(Cl)c1)N1CCN(C(=O)Nc2ccc(C(F)(F)F)cc2)CC1
CC(Cl)=CCc1c(C)[nH]c2c(ccc3ccccc32)c1=O
O=C(Nc1cccc(CN2CCCN(Cc3ncc[nH]3)CC2)c1)c1cc2ccccc2s1
CC(C)c1ccc2c(c1)c(SC(C)(C)C)c(CC(C)(C)C#N)n2Cc1ccc(Cl)cc1
COc1cc2nc(N3CCN(c4nc(N)c5cc(OC)c(OC)cc5n4)CC3)nc(N)c2cc1OC
COc1cc(NC(=O)c2cccs2)c(OC)cc1NC(=O)Nc1cccc(Cl)c1
COc1ccc2nccc([C@@H](O)CN3CCC(NC(=O)C(c4cc5ccccc5o4)N4CCN(c5ccccc5)CC4)CC3)c2c1 (stereo not given in full)
CCN(CC)CCN(Cc1ccc(-c2ccc(Cl)cc2)cc1)C(=O)Cn1cc(CN(C)C)c(=O)nc1SCc1ccc(F)cc1
Cc1[nH]c(C)c(-c2ccc(OCc3ccccc3)cc2)c(=O)c1Br
CSc1sc(NC(=O)Nc2cccc(C(F)(F)F)c2)cc1C#N
Cc1ccc(S(=O)(=O)NC2CCN(c3ccnc4cc(Cl)ccc34)C2)cc1 (stereo not given)
COc1ccc2nccc([C@@H](O)CN3CC[C@H](NCc4ccc5c(n4)NC(=O)CS5)[C@H](F)C3)c2c1
COC(=O)c1ccc(OCC(O)CO)cc1O (stereo not given)
COC(=O)c1cc(/C(C)=N/Nc2nc3ccccc3[nH]2)ccc1O
Cc1[nH]c(C)c(-c2ccc(OCCCc3ccccn3)cc2)c(=O)c1Br
Cc1ccc(NC(=O)c2ccc3ncccc3c2)cc1OC1CCN(C(C)C)C1 (stereo not given)
CCN(CC1CCN(CC2(O)CCOCC2)CC1)c1cc(C)nc(Nc2ccc(Cl)cc2)n1
CC(C)c1ccc(NC(=S)NN=Cc2ccccn2)cc1
Fc1ccccc1CNc1ncc(-c2ccsc2)c(-c2nccs2)n1
Cc1nc(N)nc(N)c1Oc1cccc(Cl)c1
Cc1cnc(-c2cccc(C(=O)NC3CCC(CCN4CCc5ccc(C#N)cc5CC4)CC3)c2)[nH]1 (stereo not given)
CC1(C)CCNc2cc(NC(=O)c3ccc(-c4ncccc4C(F)(F)F)cc3)ccc21
COc1ccc(NC(=O)[C@H](Cc2ccccc2)Nc2cc(C)nc(NCCc3cccnc3)n2)cc1
O=C1SC(=Cc2ccc(O)c(O)c2)C(=O)N1c1ccccc1
O=C(CCCCCNC(=O)c1ccc(O)c(-c2ccc(Cl)c(Cl)c2)c1)NC1CCCCCC1
